Assay outcomes as filed in PubChem.
KB-V1 cytotox: KB-V1 MDR subline cytotoxicity. KB-V1 MDR cells viability, CellTiter-Glo, 72 h. Potency, µM (doses to about 46.1 µM), hits mostly cytotoxic. 3.4% of 400,000 active; further: on the % scale 0 is the no-effect control and ±100 the full control effect; nearly all actives have a fitted effect of over 60% in size
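Drug-selected KB-V1 cells, grown in DMEM lacking phenol red with 10% FBS, receive compound titrations; after three days at 37 degrees C, surviving cell ATP is quantified by CellTiter-Glo luminescence and responses normalized and curve-fitted.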
HT1080-NT tox: kills 2HG-producing HT-1080-NT fibrosarcoma cells | Potency, µM (titrated, usually from 46.1 µM), for inactives: top-dose activity, negative = less viability, hits mostly cytotoxic | 1.6% of 360,000 active | AID 686970 | HT-1080-NT fibrosarcoma viability, CellTiter-Glo ATP luminescence, 48 h;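 further: NT is the 2HG producing partner of a matched IDH1 knockdown line; 0% = DMSO-treated cells and -100% = media-only wells without cells; nearly all actives have a fitted effect of over 55% in size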
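Compounds were tested in concentration-response format on HT-1080-NT cells for 48 hours at 37 degrees C. Cell viability came from CellTiter-Glo luminescence; curves were classified by r2, response magnitude and activity.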
KB-3-1 tox: kills parental KB-3-1 adenocarcinoma cells; KB-3-1 viability, CellTiter-Glo ATP luminescence, 72 h; Potency, µM (top dose mostly 46.1 µM), actives largely listed as cytotoxic; 1.4% of 400,000 active; further: on the % scale 0 is the no-effect control and ±100 the full control effect; nearly all actives have a fitted effect of over 60% in size
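KB-3-1 parental drug-naive adenocarcinoma cells in DMEM/10% FBS, incubated 72 h at 37 C with pin-transferred compounds across a concentration series. Viability by CellTiter-Glo luminescence; concentration-response curves fitted after normalization.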
SW480 rereplic: DNA re-replication induction in SW480 cells. Potency, µM (titrated, usually from 46.1 µM), for inactives: at the highest dose re-replication activation, usual class: activators. AID 624297. SW480 DNA re-replication, Hoechst DNA content imaging, 48 h. 1.8% of 340,000 active; further: % of control where 0% means no effect; nearly all actives have a fitted effect of over 55% in size
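First, 250 cells per well were seeded. Next, compound or vehicle (23 nL) was pinned in, plates sat 48 hr at 37 C. Finally Hoechst was added for 40 min before fluorescence scanning.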
HT1080 IDH1KD tx: kills HT-1080 cells with IDH1 knockdown; HT-1080 IDH1 knockdown viability, ATP luminescence, 48 h; Potency, µM (series often up to 46.1 µM), without a hit: top-dose activity, negative = toxicity, actives largely listed as cytotoxic; 2% of 360,000 active;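 further: 0% = DMSO wells and -100% = cell-free medium wells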
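Viability of IDH1-knockdown HT-1080 fibrosarcoma cells was assessed by CellTiter-Glo after 48 h at 37 °C with titrated compound; concentration-effect curves were classified by fit quality and response size.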
MCF10A rereplic: inducers of DNA re-replication in MCF 10A breast cells | AID 624296 | 2.9% of 350,000 active | Potency, µM (top dose mostly 46.1 µM), inactives show at the top dose activity, positive = re-replication, hits mostly activators | MCF 10A DNA re-replication, Hoechst nuclear intensity, 48 h; further: % of control where 0% means no effect; nearly all actives have a fitted effect of over 50% in size
Starred values were filed as active, the others as inactive; i = inactive; ? = inconclusive; . = no result given; [ ] = another dose, or the depositor's remark. Most compounds without a hit are left out; they make up all but 7.9% or so of the library. The call rests on the fitted dose curve; in most records, active means well fitted curve in the direction sought with a large enough effect; inconclusive means small, poorly fitted or top-dose-only effect, or another doubt; inactive means no such curve, though single readings can be large; an effect the other way counts as inactive or inconclusive. Potency means the concentration at half of the fitted maximal effect.

SMILES	KB-V1 cytotox	HT1080-NT tox	KB-3-1 tox	SW480 rereplic	HT1080 IDH1KD tx	MCF10A rereplic
CC(=O)N/N=C/c1cc(C(C)(C)C)cc(/C=N/NC(C)=O)c1O	?	-27%	i	3.3µM*	?	15µM*
CC1(C)CC2CC(C)(CN2S(=O)(=O)c2ccc(C(=O)Nc3ccc(Cl)c(S(=O)(=O)N4CCOCC4)c3)cc2)C1 (stereo not given)	2.9µM*	-10%	2.9µM*	15%	-14%	-1%
O=C(CSc1ccsc1[N+](=O)[O-])N1CCN(c2ccc(Cl)cc2)CC1	i	5%	i	2%	-1%	-1%
CC(C)c1ccc(/C=C/C(=O)Nc2nc3ccc([N+](=O)[O-])cc3s2)cc1	i	0%	i	-14%	4%	-3%
O=C(Cn1nc(-c2ccccc2)ccc1=O)NCCN1CCN(c2cccc(Cl)c2)CC1	5.8µM*	-18%	i	-2%	?	-1%
COc1ccc(C(=O)/C=C2/C(=O)Nc3ccccc32)cc1	i	?	?	?	?	9.2µM*
COc1ccc(C2CCc3cc4c(cc3C2=NO)OCO4)cc1OC (stereo not given)	?	-1%	i	.	-23%	.
CSc1nnc(NC(=O)c2nc(S(=O)(=O)Cc3cccc(C)c3)ncc2Cl)s1	?	?	16µM*	21%	21µM*	2.1µM*
CNC(=O)c1cn2c3c(ccc(Cl)c3c1=O)OC(C)C2 (stereo not given)	i	8%	i	-14%	10%	2%
CNC(=O)C[C@H]1C(=O)N(c2ccccc2)C[C@@H]1CSC	i	-2%	i	.	2%	.
NC1=C(Cl)C(=O)c2ccccc2C1=O	i	?	?	16µM*	?	?
c1ccc(-c2cc3nc(NCc4cccs4)nc(NCc4ccc5occc5c4)c3s2)cc1	?	16µM*	?	.	18µM*	.
COC(=O)c1sc2cccc(F)c2c1S(=O)(=O)Nc1ccc(N(C)C)cc1	i	.	i	.	.	.
O=C(CCN1C(=O)/C(=C\c2ccccc2)SC1=S)N1CCCCC1	i	-1%	?	1%	?	?
CC(=O)/C(N=Nc1ccc2c(c1)OCCO2)=C(\C)O	i	-6%	i	-40%	-13%	9%
COc1cccc(NC(=S)NC(=O)/C=C/c2ccco2)c1	?	21µM*	?	?	6.5µM*	?
COc1cc2c(cc1OC)C(COc1ccccc1OC)N(C(C)=O)CC2 (stereo not given)	i	3%	i	-9%	-1%	11%
Cc1c(Br)cccc1NC(=O)C1(C)CCN1C(C)C (stereo not given)	i	-2%	i	.	2%	.
O=S(=O)(c1ccc2nc(Cc3ccccc3)[nH]c2c1)N1CCOCC1	i	1%	i	?	-3%[9.24 µM]	-3%
CCOc1ccc(-c2nnn(CC(=O)c3cc(OC)ccc3OC)n2)cc1	5.2µM*	20%	15µM*	6%	3%	?
c1ccc(Nc2cc(-c3ccccc3)nc3ncnn23)cc1	15µM*	0%	i	?	?	?
CN1C(=O)C[C@@H](C(=O)N[C@@H](Cc2cnc[nH]2)C(=O)N2CCC[C@H]2C(N)=O)NC1=O	.	.	.	-1%	.	4%
O=C(N/N=C/c1ccc(N2CCCCC2)o1)c1ccccc1[N+](=O)[O-]	i	-5%	i	7.3µM*	?	5.8µM*
